In the antibiotic and cytotoxicity screens of Wong et al. (2023):
Out of some 39,000 compounds screened, about 3,300 (8.5%) were called active. The entries come from a sample that favours actives as a whole.

What follows are compounds tested on HepG2 (assay: cytotoxicity call (relative viability < 0.9)). Conditions: 10 µM.

| Structure (SMILES) | cytotoxicity call |
| --- | --- |
| COc1ccc(S(=O)(=O)Nc2ccc3c(c2)C(=O)N([C@H](C)CO)C[C@H](C)[C@@H](CN(C)C(=O)Nc2cccc4ccccc24)OCCCC[C@H](C)O3)cc1 | active |
| C[C@@H]1CN([C@@H](C)CO)C(=O)Cc2cc(NC(=O)Cc3cn(C)c4ccccc34)ccc2O[C@H]1CN(C)Cc1ccc(-c2ccccc2)cc1 | inactive |
| C[C@@H]1CCCCO[C@@H](CN(C)S(=O)(=O)c2cn(C)cn2)[C@@H](C)CN([C@H](C)CO)C(=O)c2cc(N(C)C)ccc2O1 | inactive |
| C[C@H](CO)N1C[C@H](C)[C@@H](CN(C)C(=O)C2CCCCC2)OCCCC[C@H](C)Oc2ccc(NC(=O)NC3CCCCC3)cc2C1=O | inactive |
| C[C@@H]1CN([C@H](C)CO)C(=O)c2cccc(NC(=O)C3CCCCC3)c2O[C@H]1CN(C)Cc1ccc(C(=O)Nc2ccccc2N)cc1 | inactive |
| C[C@H](CO)N1C[C@H](C)[C@@H](CN(C)S(=O)(=O)c2ccc(Cl)cc2)Oc2ccc(NS(C)(=O)=O)cc2C1=O | inactive |
| Cc1ccc(S(=O)(=O)Nc2ccc3c(c2)C(=O)N([C@H](C)CO)C[C@@H](C)[C@H](CN(C)S(=O)(=O)c2ccc(F)cc2)OCCCC[C@@H](C)O3)cc1 | inactive |
| Cc1noc(C)c1NC(=O)N[C@H]1C=C[C@H](CC(=O)N2CCN(C)CC2)O[C@@H]1CO | inactive |
| COc1ccc(NC(=O)Nc2ccc3c(c2)C(=O)N([C@H](C)CO)C[C@H](C)[C@H](CN(C)CC2CCCCC2)OCCCC[C@H](C)O3)cc1 | inactive |
| CC(C)C[C@@H]1NC(=O)[C@@H]2C[C@H](C(=O)NCCCCCNC(=O)CS)[C@H](c3cccc(OCCO)c3)N2C1=O | inactive |
| C[C@@H]1CCCCO[C@@H](CN(C)Cc2ccc(C(F)(F)F)cc2)[C@@H](C)CN([C@@H](C)CO)C(=O)c2cc(NC(=O)Nc3ccc(F)cc3)ccc2O1 | inactive |
| C[C@@H]1CN([C@H](C)CO)C(=O)Cc2cc(NC(=O)Cc3ccccc3)ccc2O[C@@H]1CN(C)Cc1ccc(Oc2ccccc2)cc1 | active |
| C[C@@H]1CCCCO[C@H](CN(C)Cc2ccc(C(F)(F)F)cc2)[C@@H](C)CN([C@@H](C)CO)C(=O)c2cc(NC(=O)C3CCCCC3)ccc2O1 | active |
| CC[C@@H](O[Si](C#C[Si](C(C)C)(C(C)C)C(C)C)(C(C)C)C(C)C)c1cn([C@H](CO)Cc2ccccc2)nn1 | inactive |
| COc1ccc(NC(=O)N2CCCCN3[C@H](COCCN(C)C)[C@H](c4ccc(C#Cc5ccccc5)cc4)[C@@H]3C2)cc1 | active |
| CC(C)(C)S(=O)N1Cc2cc(C(=O)Nc3ccc(-c4ccccc4)cc3)nc(-c3cccc(-c4cccc(F)c4)c3)c2[C@@H]1CCO (stereo partly specified) | active |
| C[C@H]1CN([C@@H](C)CO)S(=O)(=O)c2ccc(C#Cc3ccncc3)cc2O[C@@H]1CN(C)S(=O)(=O)c1ccccc1 | active |
| CO[C@H]1CN(C)C(=O)c2cc(NC(=O)Nc3cccc(Cl)c3)ccc2OC[C@@H](C)N(C(=O)Nc2c(C)noc2C)C[C@@H]1C | inactive |
| Cc1noc(C)c1S(=O)(=O)Nc1cccc2c1O[C@@H](CN(C)Cc1ccccc1)[C@@H](C)CN([C@H](C)CO)C2=O | inactive |
| Nc1cnn([C@H]2O[C@@H](COC(=O)c3ccccc3)[C@@H](O)[C@@H]2O)c(=O)n1 | inactive |
| COc1ccc(NC(=O)Nc2cccc3c2O[C@H](CN(C)Cc2ccc(C(=O)Nc4ccccc4N)cc2)[C@@H](C)CN([C@@H](C)CO)C3=O)cc1 | inactive |
| COc1ccc(S(=O)(=O)Nc2ccc3c(c2)C(=O)N([C@@H](C)CO)C[C@@H](C)[C@H](CN(C)CC2CCCCC2)OCCCC[C@@H](C)O3)cc1 | inactive |
| CC(C)(C)OC(=O)C[C@@H]1CC=CC[C@H](CC(=O)NCCO)C(=O)NCCOC1=O | inactive |
| O=C(C[C@@H]1CC=CCC[C@H](Cc2ccc(F)cc2)C(=O)OC[C@H](Cc2c[nH]c3ccccc23)NC1=O)N[C@H](CO)Cc1ccccc1 | active |

| Structure (SMILES) | cytotoxicity call |
| --- | --- |
| C[C@@H]1CCCCO[C@H](CN(C)C(=O)Nc2ccc(F)cc2)[C@@H](C)CN([C@@H](C)CO)C(=O)c2cc(NS(=O)(=O)c3ccc(Cl)cc3)ccc2O1 | active |
| Cc1noc(C)c1S(=O)(=O)Nc1ccc2c(c1)C(=O)N([C@H](C)CO)C[C@H](C)[C@@H](CN(C)S(C)(=O)=O)OCCCC[C@@H](C)O2 | inactive |
| O=C(C=Cc1ccc(O)cc1)c1ccc(O)cc1O | inactive |
| C[C@@H]1CN([C@H](C)CO)C(=O)c2cccc(NC(=O)Nc3ccc(C(F)(F)F)cc3)c2O[C@@H]1CN(C)S(=O)(=O)c1ccc(Cl)cc1 | inactive |
| COc1ccccc1C#Cc1ccc2c(c1)O[C@@H](CN(C)Cc1ccncc1)[C@@H](C)CN([C@@H](C)CO)S2(=O)=O | inactive |
| Cc1cccc(S(=O)(=O)N2C[C@@H](O)COC[C@H]3O[C@H](CC(=O)NCc4ccncn4)CC[C@@H]32)c1 | inactive |
| CC(C)NC(=O)N(C)C[C@H]1Oc2ccc(NC(=O)CCC(F)(F)F)cc2CC(=O)N([C@H](C)CO)C[C@@H]1C | inactive |
| Cc1noc(C)c1S(=O)(=O)Nc1cccc2c1O[C@H](CN(C)Cc1ccc(C(=O)O)cc1)[C@H](C)CN([C@H](C)CO)C2=O | active |
| Cc1ccc(S(=O)(=O)Nc2ccc3c(c2)C(=O)N([C@@H](C)CO)C[C@H](C)[C@H](CN(C)C(=O)C2CCCCC2)OCCCC[C@@H](C)O3)cc1 | inactive |
| COc1cccc(CN(C)C[C@@H]2OCc3ccccc3-c3c(n(C)c4ccccc34)C(=O)N([C@H](C)CO)C[C@H]2C)c1 | inactive |
| C[C@@H]1CCCCO[C@@H](CN(C)Cc2ccc(Cl)c(Cl)c2)[C@H](C)CN([C@H](C)CO)C(=O)c2cc(NC(=O)Nc3ccc4c(c3)OCO4)ccc2O1 | inactive |
| CC(C)NC(=O)N(C)C[C@H]1OCc2cn(nn2)CCCC(=O)N([C@H](C)CO)C[C@@H]1C | inactive |
| CC(C)NC(=O)Nc1ccc2c(c1)C(=O)N([C@H](C)CO)C[C@@H](C)[C@@H](CN(C)C(=O)Nc1ccc3c(c1)OCO3)O2 | inactive |
| COc1cccc(S(=O)(=O)N(C)C[C@H]2Oc3ncc(C#CCC(C)C)cc3C(=O)N([C@@H](C)CO)C[C@H]2C)c1 | inactive |
| Cc1c(C(=O)O)sc(=O)n1C | inactive |
| Cn1c(=O)cc(N2CCC[C@@H](N)C2)n(Cc2ccccc2C#N)c1=O | inactive |
| N#C[C@H](c1ccccn1)N1CCOCC1 | inactive |
| Cc1ccc(S(=O)(=O)Nc2cccc3c2O[C@@H](CN(C)Cc2ccc(Cl)c(Cl)c2)[C@@H](C)CN([C@@H](C)CO)C3=O)cc1 | inactive |
| COc1ccc(NC(=O)Nc2ccc3c(c2)CC(=O)N([C@H](C)CO)C[C@H](C)[C@@H](CN(C)Cc2ccc(C(=O)Nc4ccccc4N)cc2)O3)cc1 | inactive |
| C[C@@H]1CN([C@@H](C)CO)C(=O)c2cccc(NC(=O)C3CCOCC3)c2O[C@@H]1CN(C)S(=O)(=O)c1ccccc1 | inactive |
| C[C@@H]1CN([C@H](C)CO)C(=O)c2cc(NC(=O)CCCN(C)C)ccc2O[C@@H]1CN(C)S(=O)(=O)c1ccccc1 | inactive |
| COc1ccc(NC(=O)N(C)C[C@H]2OCCCC[C@H](C)Oc3ccc(NC(=O)c4ccccc4)cc3C(=O)N([C@H](C)CO)C[C@@H]2C)cc1 | inactive |
| CCCN(C)C[C@@H]1OCCCC[C@@H](C)Oc2ccc(NC(=O)NC3CCCCC3)cc2C(=O)N([C@H](C)CO)C[C@@H]1C | active |
| CN(C)CC(=O)N1[C@@H]2c3ccc(C4=CCCC4)c(=O)n3C[C@H]1[C@H](CO)[C@H]2C(=O)NCC1CC1 | inactive |

| Structure (SMILES) | cytotoxicity call |
| --- | --- |
| Cc1ccc(S(=O)(=O)N(C)C[C@H]2Oc3ccc(NS(=O)(=O)c4cn(C)cn4)cc3C(=O)N([C@H](C)CO)C[C@H]2C)cc1 | inactive |
| COc1ccc(S(=O)(=O)Nc2ccc3c(c2)CC(=O)N([C@@H](C)CO)C[C@H](C)[C@@H](CN(C)Cc2ccc(Cl)c(Cl)c2)O3)cc1 | inactive |
| C[C@@H]1CN([C@@H](C)CO)C(=O)c2cc(NS(=O)(=O)c3ccc(Cl)cc3)ccc2O[C@@H](C)CCCCO[C@@H]1CN(C)S(=O)(=O)c1cccs1 | inactive |
| C[C@H]1CCCCO[C@H](CN(C)C(=O)C2CCCCC2)[C@@H](C)CN([C@@H](C)CO)C(=O)c2cc(NC(=O)NC3CCCCC3)ccc2O1 | inactive |
| COc1ccc(NC(=O)N(C)C[C@H]2OCCCC[C@H](C)Oc3ccc(NS(=O)(=O)c4c(C)noc4C)cc3C(=O)N([C@@H](C)CO)C[C@@H]2C)cc1 | inactive |
| CC(C)NC(=O)N(C)C[C@@H]1Oc2ccc(NC(=O)Nc3ccc4c(c3)OCO4)cc2C(=O)N([C@H](C)CO)C[C@H]1C | inactive |
| C[C@@H]1CN([C@H](C)CO)C(=O)c2cccc(NC(=O)c3nc4ccccc4s3)c2O[C@H]1CN(C)CC1CCCCC1 | inactive |
| C[C@@H]1CN([C@H](C)CO)C(=O)c2cc(NC(=O)Cc3cn(C)c4ccccc34)ccc2O[C@H]1CN(C)C(=O)Nc1ccc(C(F)(F)F)cc1 | active |
| C[C@H]1CCCCO[C@H](CN(C)Cc2ccc(C(F)(F)F)cc2)[C@@H](C)CN([C@@H](C)CO)C(=O)c2cc(NC(=O)Nc3ccccc3)ccc2O1 | active |
| COc1ccc(NC(=O)Nc2ccc3c(c2)C(=O)N([C@H](C)CO)C[C@@H](C)[C@@H](CN(C)CC2CCCCC2)OCCCC[C@@H](C)O3)cc1 | active |
| O=S(=O)(NCCCN(CCCc1ccccc1)CCCc1ccccc1)c1cccc2cnccc12 | inactive |
| C[C@H](CO)N1C[C@H](C)[C@@H](CN(C)S(=O)(=O)c2ccccc2)OCCCC[C@H](C)Oc2ccc(NC(=O)CCC(F)(F)F)cc2C1=O | inactive |
| C[C@@H]1CN([C@@H](C)CO)C(=O)c2cc(NS(=O)(=O)c3ccc(F)cc3)ccc2O[C@@H](C)CCCCO[C@@H]1CN(C)Cc1ccc(C(F)(F)F)cc1 | inactive |
| CCc1nc2ccc(C(=O)Nc3cc(-c4ccccc4)ccc3OC)cn2c1N(CCN(C)C)CC1CC1 | active |
| O=C(Cc1ccccn1)NCC[C@H]1CC[C@@H](NC(=O)CN2CCOCC2)[C@H](CO)O1 | inactive |
| O=C([O-])C=CC(=O)[O-].[Fe+2] | inactive |
| C[C@H](CO)N1C[C@H](C)[C@H](CN(C)S(C)(=O)=O)OCCCC[C@H](C)Oc2ccc(NS(C)(=O)=O)cc2C1=O | inactive |
| C[C@@H]1CN([C@@H](C)CO)C(=O)c2cccc(NS(=O)(=O)c3cn(C)cn3)c2O[C@@H]1CN(C)S(C)(=O)=O | inactive |
| O=C(O)C[C@@H]1C=C[C@H](NC(=O)c2ccncc2)[C@@H](CO)O1 | inactive |
| N[C@H](C(=O)O)[C@@H]1CC(Cl)=NO1 | active |
| C[C@H](CO)N1C[C@H](C)[C@H](CN(C)C(=O)Nc2ccc(C(F)(F)F)cc2)Oc2ncc(C3=CCCC3)cc2C1=O | inactive |
| C[C@@H]1CN([C@H](C)CO)C(=O)c2cc(NS(=O)(=O)c3cccs3)ccc2O[C@H]1CN(C)S(C)(=O)=O | inactive |
| CCOC(=O)C(=O)N(C)CC(OC)OC | inactive |
